Experimental findings from PubChem BioAssay AID651702 (NMMLSC, 2012) are described below.

SMILES strings stand for the structures. Among all 360,000 compounds or so, about 2,400 (0.67%) were called active. The full list was thinned out, with actives kept by preference. Unmarked numbers belong to inactive results.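 How the source made its calls: active means inhibition above about 55% (limit read from the data); inconclusive means no clear call, values can overlap the other calls; inactive means the rest.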

This experiment can be described thus: LAMP-1 surface exposure blockers, TALL-104 cells – cell-based, flow cytometry, MLPCN library, primary screen (AID 651702). To be noted: TALL-104 LAMP-1 surface exposure, at 10 µM, active compounds read high, cells stimulated with thapsigargin and PMA. Background: Flow cytometry measures light scatter and fluorescence of single cells or particles in a stream.
As to `CC1CCc2c(nc3ncnn3c2Nc2ccc(OC(F)(F)F)cc2)C1` (configuration not stated), the inhibition is -1.5%.

In the case of `C/C(=N\NC(=O)c1ccc(C)cc1)C1C(=O)c2ccccc2C1=O`, the inhibition is -2.2%. For `CCCCNC(=O)C(C)N(CCN(C)C)C(=O)CCCN1C(=O)NC(c2ccc(Cl)cc2)C(C(=O)OCc2ccccc2)=C1C` (configuration not stated) the value was 65.1% (active).

For the compound `CSCCC(NC(=O)COc1ccccc1)C(=O)N1CCN(c2cccc(C(F)(F)F)c2)CC1` (configuration not stated), the inhibition is 1.5%.

For the compound `O=C(CN1C(=O)/C(=C\c2ccc(C(F)(F)F)cc2)Sc2ccccc21)NCc1ccco1`, the inhibition was -0.7%.

Turning to `CCCCNC(=O)C(C)N(CCN(C)C)C(=O)CCCCCN1C(=O)NC(c2ccc(Cl)cc2)C(C(=O)OCc2ccccc2)=C1C` (configuration not stated), the inhibition was 61.8% (active). For `COc1ccc(C2C(C(C)=O)=C(O)C(=O)N2CCc2c[nH]c3ccccc23)cc1` (configuration not stated) the value was 0.4%; for `CC(=O)c1cnc(SCC(=O)O)nc1C`, -1%. For `COc1cccc(CNc2nc(C(F)(F)F)nc3ccccc23)c1` the value was 65.7% (active). In the case of `CN1C(C(=O)NCC2CC2)CC2Cn3c(nc4ccccc43)C21` (configuration not stated), the inhibition is -1.8%. For `CCOc1ccc(Cl)cc1-c1cc(C(=O)NCc2cccs2)[nH]n1` the value was 66.5% (active); for `Nc1ccn(CC(=O)N2CCN(c3ccccn3)CC2)c(=O)n1`, 6.5%. For the compound `CCN1C(=O)[C@H]2[C@@H](c3ccc(-c4ccc(F)cc4)cc3)N[C@@](Cc3ccccc3)(C(=O)OC)[C@H]2C1=O`, the inhibition was 97.9% (active). On to `CCOC(=O)[C@]12CCCC=C1N(CCC1=CCCCC1)C(=O)[C@H](CC(=O)NCCCCc1ccccc1)C2`, for which the inhibition was 11.5%.

For `O=C(NCc1cccnc1)c1ccc(CS(=O)(=O)c2ccc(Br)cc2)o1`, the inhibition was 2.2%. For `C=CCn1c(SCC(=O)Nc2ccc(NC(C)=O)cc2)nc2sc(C)c(C)c2c1=O` the value was -3.1%; for `COC(=O)[C@@H](Cc1ccccc1)NC(=O)NCCc1ccccc1`, 2.5%. For `CCOc1ccc(C(C)=O)cc1COC(=O)c1cnc(Cl)c(Cl)c1` the value was 57.6% (active); for `Cc1ccccc1C(OCC(O)CN1CCCCC1CCO)c1ccccc1` (configuration not stated), -0.9%; for `Cc1cc(NC(=O)CSc2ncc(C(F)(F)F)cc2Cl)no1`, 5.6%.

Consider `CCc1cccc(C)c1NC(=S)N(CCCN1CCN(C)CC1)Cc1cccs1`, for which the inhibition is -1.6%. `CS(=O)(=O)N(CC(O)Cn1c2ccccc2c2ccccc21)c1cccc2ccccc12` (configuration not stated): the inhibition was 86.5% (active).

As for `Cc1ccc(-n2nc(N)c3c(=O)oc(N(C)C)nc32)cc1`, the inhibition is -0.9%. Turning to `O=C(c1n[nH]c2c1CCC2)N1CCCC(Nc2cccc(F)c2)C1` (configuration not stated), the inhibition was -7.9%.

For the compound `CCOC(=O)C1=C(C)NC2=C(C(=O)CC(C)(C)C2)C1c1ccsc1` (configuration not stated), the inhibition was 0.2%.

As for `C#CCOc1ccc(/C=C2/C(=O)ON=C2C)cc1OCC`, the inhibition is -12.5%.

Regarding `Cc1cccc(NC(=O)C2CC(=O)OC23CCCC3)c1` (configuration not stated), the inhibition is 3.1%. In the case of `COc1cccc(NC(=O)C2c3cc(OC)c(OC)cc3C(=O)N(C)C2c2cccnc2)c1` (configuration not stated), the inhibition was 1.8%. For `CC(=O)N1C[C@@H](CO)[C@@H](N(C)C(=O)c2ccco2)C[C@H]1c1ccccc1` the value was -2%. As for `COc1ccc(OCc2nnc3n2N=C(c2ccccc2)C(CC(=O)O)S3)cc1` (configuration not stated), the inhibition was 32.9%. For `CCOC(=O)C1(C)CCCN(C(=O)c2ccc(N(C)C)cc2)C1` (configuration not stated) the value was -2.4%; for `C/C=C/c1ccc(OCC(O)CN2CCCCCCC2)c(OC)c1` (configuration not stated), -1%; for `Cc1ccc(S(=O)(=O)NCCSC(C)(C)C)cc1`, 11%.

In the case of `C[C@H](CO)N1C[C@H](C)[C@@H](CN(C)Cc2ccc3c(c2)OCO3)OCc2cnnn2CCCC1=O`, the inhibition is 2.5%.

Turning to `O=C(Nc1ccc(Cl)cc1)Nc1nnc(/C=C/c2ccccc2)s1`, the inhibition was 70.9% (active). For `CCCCNC(=O)C[C@@H]1C[C@@]2(C(=O)OC)CC(C)(C)CC=C2N(Cc2ccco2)C1=O` the value was -4.4%; for `O=C(NCc1ccc(F)cc1)C(c1ccccc1)N(C(=O)c1csnn1)C1CC1` (configuration not stated), -3.2%; for `O=C(Cc1csc(Nc2nc(=S)[nH]c3ccccc23)n1)NCCCN1CCN(c2cccc(Cl)c2)CC1`, 56.9% (active). Turning to `CC(CCc1ccc(O)cc1)NCc1ccc(Cl)cc1Cl` (configuration not stated), the inhibition is 3.5%. For `COc1ccccc1-c1nc(C(F)(F)F)c(OC)o1` the value was 1.1%; for `COc1ccc(Oc2cn[nH]c2-c2ccc(OC)cc2O)cc1`, 60.1% (active).

For `COc1cccc(CN(C)CC(=O)Nc2ccccc2C(=O)Nc2ccccc2)c1`, the inhibition was 8.4%.

Broadly, the inhibition is the drop in the measured response relative to a control, in per cent.
